The results in this text go back to PubChem BioAssay AID2314 (National Center for Advancing Translational Sciences (NCATS), 2010).

About 37,000 (12%) of roughly 300,000 compounds were called active. The entries come from a sample that favours actives as a whole. A number with no mark means an inactive call. No stated cut-off is given here; in the data, active means max response mostly above about 13% (no sharp cut-off); inactive means mostly below about 14%.

This assay can be described thus: Cycloheximide Counterscreen for Small Molecule Inhibitors of Shiga Toxin. Further: read at 38.3 µM for the half of the compounds with a filed dose; 0% is about no effect. Particulars: cell reporter, cycloheximide protein synthesis inhibition counterscreen; hits give high values.
Turning to `COc1cccc(C(=O)c2cc3ccc(O)cc3oc2=O)c1`, the max response is 7.25%.

For `COC(=O)c1sccc1N/N=C(\C)c1ccc(F)c(Cl)c1`, the max response was 7.97%. Regarding `C[C@H](NC(=O)c1nc[nH]c1C(=O)NCC(=O)OC(C)(C)C)c1ccccc1`, the max response was 3.3%. Turning to `CCOc1ccc(CN2CCN(Cc3ccc4cc(F)ccc4n3)CC2CCO)cc1` (stereo not given), the max response is -3.76%. On to `CCOc1ccc2[nH]c3nc(SCC(=O)NC4CCCC4)nnc3c2c1`, for which the max response is -2.15%. As for `C=CCNC(=O)c1csc(-c2ccccc2)n1`, the max response was 28.5% (active). For `O=C(C(=O)N1CCc2ccccc2C1)N1CCc2ccccc2C1`, the max response was -2.04%. As to `Cc1ccccc1NC(=O)CCOc1ccccc1`, the max response was 32.8% (active).

With `COc1ccc(NC(=O)COC(=O)c2ccncc2)c(OC)c1`, the max response is 0.0404%. On to `Cc1ccc(/C=N/NC(=O)CNC(=O)COc2ccccc2)o1`, for which the max response was -7.97%.

In the case of `Cc1cc(C(F)(F)F)n2ncc(-c3ccccc3)c2n1`, the max response is 6.21%. The same measure for `CC(NS(=O)(=O)c1ccc(Cl)cc1)C(=O)Nc1ccc2c(c1)OCCO2` (stereo not given): -1.8%.

As for `COc1ccccc1C(=O)N/C(=C/c1ccc2c(c1)OCO2)C(=O)Nc1cccc(C(=O)O)c1`, the max response was -2.49%. `Cc1ccc(-n2nc3c(c2NC(=O)c2ccc4c(c2)OCO4)CSC3)c(C)c1`: the max response was -1.7%. `C/C(=C\c1ccccc1)C1NC(=O)c2c(sc3c2CCCC3)N1` (stereo not given): the max response is 36.6% (active). `CCN(C(=O)COc1cccnc1[N+](=O)[O-])C1CCS(=O)(=O)C1` (stereo not given): the max response is -3%.

On to `C/C(=C\C(=O)c1ccccc1)Nc1cccc(O)c1`, for which the max response was 29.3% (active). For `COc1cccc(C2CC(c3cccs3)=NN2C(=O)CSC2=NCCS2)c1OC` (stereo not given), the max response was -1.93%.

In the case of `Cc1cccc(NC(=O)C(C)SCc2ccccc2)c1` (stereo not given), the max response is 21.6% (active).

With `COc1cc(N=Cc2c(O)c3ccccc3oc2=O)c(OC)cc1Cl`, the max response was 0.554%.

With `CCCCCN1CC(O)=C(c2nc(-c3ccc(Cl)cc3)cs2)C1=N`, the max response is -0.837%.

As to `Cc1ccc(C(=O)/C=C/Nc2ccc(S(=O)(=O)Nc3onc(C)c3C)cc2)cc1`, the max response was 48.2% (active). As to `Cc1ccccc1CN1CCN(C(=O)c2cccc(F)c2)CC1`, the max response was -3.46%. As for `Cc1cc(C(=O)CSc2nc(N)cc(=O)[nH]2)c(C)n1CCc1ccc(Cl)cc1`, the max response is 4.99%. On to `COC(=O)Nc1nc2ccc(Sc3ccccc3)cc2[nH]1`, for which the max response is 27.6% (active).

Consider `CCc1cc(C(=O)c2ccc(OC)cc2)c(NC(=O)CN2CCN(C)CC2)s1`, for which the max response is -1.85%. As for `Cc1nn(Cc2ccc(Cl)cc2)c(Cl)c1/C=N/NC(=O)CNc1ccccc1F`, the max response is -0.244%.

Regarding `CCCCC(=O)NCc1ccc(F)cc1`, the max response was -4.14%. For `COc1ccc(-c2nc(CS(=O)CC(=O)NCc3ccccc3)c(C)o2)cc1OC` (stereo not given), the max response is 4.98%.

As for `COC(=O)c1nc2n(n1)C(c1ccc([N+](=O)[O-])cc1)C(C(=O)Nc1ccc(Cl)cc1)=C(C)N2` (stereo not given), the max response is -2.4%.

For the compound `COc1ccc(/C=N/Nc2ccccc2C(=O)O)cc1`, the max response is 38.9% (active). Turning to `CCCNC(=O)CSc1nc(Cc2ccccc2)nc2ccccc12`, the max response is -5%.

Consider `OC(COCC1COc2ccccc2O1)CN1CCN(c2ccc(F)cc2)CC1` (stereo not given), for which the max response was -1.11%. As to `FC(F)Oc1ccccc1C1CC(c2ccc(Br)s2)Nc2ncnn21` (stereo not given), the max response was -4.82%. For `CO/N=C(/CS(=O)(=O)c1ccc(Br)cc1)c1ccc(OC)cc1`, the max response was 0.74%.

Turning to `COc1cc(N=Cc2c(O)[nH]c3ccccc23)cc(OC)c1OC`, the max response is 6.65%. In the case of `CC(C)C(=O)NCC(c1cccs1)S(=O)(=O)c1ccc(F)cc1` (stereo not given), the max response is -4.81%.

With `O=C(c1ccc(Oc2ccc(Cl)cc2)c([N+](=O)[O-])c1)N1CCCC1`, the max response is -3.06%. With `CCCNC(=O)c1c(Cl)cnn1-c1ccc(C)cc1`, the max response was 39.1% (active).

For the compound `CC(NC(=S)Nc1ccc(S(N)(=O)=O)cc1)c1ccc2c(c1)OCO2` (stereo not given), the max response was -3.68%. With `CCn1c(=O)c2cc(C(=O)Nc3cccc(C(C)=O)c3)sc2c2ccccc21`, the max response was -2.44%. Consider `C=CCC1=C/C(=C\c2c(N)n3nc(CC(=O)N4CCOCC4)sc3nc2=O)C=C(OC)C1=O`, for which the max response is 0.431%.

For the compound `O=C(Nc1nc(-c2ccncc2)cs1)C1COc2ccccc2O1` (stereo not given), the max response was -3.21%. The same measure for `CC1CCCN(CC(O)COc2ccc3c(c2)OCO3)C1` (stereo not given): 4.28%. Consider `COc1cc(CC(=O)Nc2nc(-c3ccc(F)c(F)c3)cs2)cc(OC)c1OC`, for which the max response is -5.65%. Consider `COc1ccc(NC(=O)CN2C(=O)COc3ccc(S(=O)(=O)N4CCOCC4)cc32)c(OC)c1`, for which the max response is -3.45%.

`Cc1cccc(OCC(O)CN2CCN(CCN3C(=O)c4cccc5cccc(c45)C3=O)CC2)c1C` (stereo not given): the max response was -8.1%. With `Cc1ccccc1-n1cc(CNC(=O)C2CCC(=O)N(C3CC3)C2)cn1` (stereo not given), the max response is -1.75%. For the compound `COc1cc(/C=N/O)cc(Br)c1OS(=O)(=O)c1ccc(C)cc1`, the max response was 1.45%. `CC(C)c1ccc(Nc2ncccc2C#N)cc1`: the max response was 43.2% (active).

Consider `COc1cccc(C2CC(c3ccccc3)=NN2S(=O)(=O)c2ccccc2)c1OC` (stereo not given), for which the max response was 0.319%. As for `COC(=O)c1ccc(C2C3=C(Nc4nnnn42)c2ccccc2OC3)cc1` (stereo not given), the max response was 17.4% (active). The same measure for `C=C(C)c1cccc(C(C)(C)NC(=O)NC2CCCC2)c1`: -2.37%. As for `CN(CCC1CCOCC1)Cc1cn[nH]c1-c1ccc(-c2ccccc2)cc1`, the max response was 19% (active). Take `COc1cccc(C(O)Cc2nc3ccccc3n2C)c1OC` (stereo not given): the max response is 20.6% (active).

For the compound `O=S(=O)(c1ccc2c(c1)OCCCO2)N1CCN(S(=O)(=O)c2c(F)cccc2F)CC1`, the max response was 3.98%. In the case of `Cc1ccc(Cn2c(SCC(=O)N/N=C/c3ccccc3OCC(=O)O)nc3ccccc32)cc1`, the max response is 3.56%. Turning to `O=C(Oc1ccc(Br)cc1C(=S)N1CCOCC1)c1cccc([N+](=O)[O-])c1`, the max response is -2.16%.

Regarding `CCOc1cc(NC(=O)CCl)c(OCC)cc1NC(C)=O`, the max response was -3.13%. The same measure for `COc1cc(NC(=O)C2CC(c3ccccc3O)=NO2)c(OC)cc1Cl` (stereo not given): -1.7%.
